Here are results for 40 molecules from PubChem BioAssay (Tox21).

Records with an inconclusive call do not appear. A number with no mark means an inactive call. Calls come from the whole dose curve.

The experiment can be described thus: qHTS assay to identify small molecule agonists of the AP-1 signaling pathway - cell viability counter screen (AID 1159525). Note: nearly all actives have a fitted effect of over 55% in size. The conditions noted are these: ME-180 (cervical carcinoma) AP-1-bla cells viability, ATP luminescence, 5 h; series mostly up to 76.8 µM; viability change, negative = cytotoxic: at the top concentration. The source says:
National Center for Advancing Translational Sciences [NCATS]
NIH Chemical Genomics Center [NCGC]
U.S. Environmental Protection Agency [EPA]
National Institutes of Environmental Health Sciences [NIEHS]
National Toxicology Program [NTP]
U.S. Food and Drug Administration [FDA]
Activator protein-1 (AP-1), a transcription factor, plays an important role in tumor genesis by regulating genes involved in cell proliferation, differentiation, apoptosis, and angiogenesis. AP-1 activity is induced by a complex network of signaling pathways that involves extracellular signals, such as growth factors. The AP-1 protein complex formed from c-Fos and c-Jun binding to the AP-1 response element results in transcriptional activation of genes containing such elements within their promoter.
Low molecular weight molecules have been discovered and developed to modulate various components of these signaling pathways, for example, MAP kinase inhibitors. However, many points of pathway modulation remain untested due to the lack of chemical probes making this signaling locus of general interest.
Using a beta-lactamase reporter-gene under control of the AP-1 response element, a cell-based assay [CellSensor(TM) AP-1-bla ME-180 developed by Invitrogen Corp.] was used to measure EGF-induced signaling. The Tox21 10K library compounds were measured for their ability to positively modulate the action of EC50 EGF on reporter gene activity. Compounds were screened in a 15-pt titration series in 1536-well format. The cytotoxicity of the Tox21 compound library against this cell line was tested in parallel by measuring the intra cellular ATP content in the same wells.
Tox21 Assay Protocol Summary:
2500 cells/5uL in Opti-MEM medium containing 0.5% dialyzed FBS, 0.1 mM NEAA, 1 mM sodium pyruvate and 10 mM HEPES was dispensed into 1536-well black wall/clear bottom plates using a Multidrop dispenser and cells were cultured at 37 degrees Celsius overnight. Next day 23 nL of compounds dissolved in DMSO, positive controls or DMSO were delivered to each well using a pin tool. The plates were incubated at 37 degrees Celsius for 5 hours. 1 uL of LiveBLAzerTM B/G FRET substrate (Solution A+B+C+D) was added to each well using a Flying Reagent Dispenser. After incubated at room temperature for 2.5 hours the plates were measured on an EnVision plate reader at Excitation 405nm, Emission1=460nm and Emission 2=530nm. The %Activity was determined from the ratio of 460nm/530nm.
After the plates were read for Beta-Lactamase assay on Envision; 3 ul Cell Titer Glo (Promega) was added to measure the cytotoxicity and the plates were then incubated at RT in dark for 30 min. The luminescence was read on ViewLux (Perkin Elmer, Shelton, CT) using 6 sec exposure. ViewLux data was expressed as relative luminescence units.
For primary data analysis, raw plate reads for each titration point were first normalized relative to […] EGF control (100%) and DMSO only wells (basal, 0%).
For primary data analysis for viability assay, raw plate reads for each titration point were first normalized Tetra n-octyl ammonium bromide control (-100%) and DMSO (control, 100%).
With `C=C(C)C(=O)NCCCN(C)C`, the “viability change, negative = cytotoxic” value is -1.22%. The value for `COC(=O)c1ccc(C(=O)OC)c(C(=O)OC)c1` was -0.99%. For `O=C(O)CCNC(=O)c1ccc(N=Nc2ccc(O)c(C(=O)O)c2)cc1`, the “viability change, negative = cytotoxic” value is 5.28% [at 35.3 µM]. In the case of `CCCC(C)CO` (stereo not given), the “viability change, negative = cytotoxic” value was 1.37%. For `CN(C)C(=O)Nc1ccccc1`, the “viability change, negative = cytotoxic” value was -4.28%. The value for `COc1ccc2cc(C=O)ccc2c1` was 7.96% [at 35.3 µM]; that for `C=C(C)[C@@H]1CCC2=CC(=O)C[C@@H](C)[C@]2(C)C1` was -0.22%. In the case of `O=C(O)c1ccccc1S`, the “viability change, negative = cytotoxic” value is -5.52% [at 35.3 µM]. The value for `CC(C)=CC(=O)O` was 5.21%; that for `COc1cc(CCC(C)=O)ccc1O` was 4.35%. Regarding `CC/C=C\C#N`, the “viability change, negative = cytotoxic” value was -4.83%. `OCCN1C[C@H](O)[C@@H](O)[C@H](O)[C@H]1CO`: the “viability change, negative = cytotoxic” value was 8.31% [at 35.3 µM]. For the molecule `CC(C)(C)N(CCO)CCO`, the “viability change, negative = cytotoxic” value was 4.63%. In the case of `C1CCCCCCCCCCC1`, the viability change, negative = cytotoxic is 0.327% [at 15.8 µM]. The value for `CCn1c(=O)c2c(nc(/C=C/c3ccc(OC)c(OC)c3)n2C)n(CC)c1=O` was -5.66% [at 35.3 µM]. Take `O=C1OC(=O)c2cc([N+](=O)[O-])ccc21`: the “viability change, negative = cytotoxic” value was 0.822%. With `CC1(C)SC(C)(C)SC(C)(C)S1`, the “viability change, negative = cytotoxic” value is -6.01%. `COC(C(=O)O)c1ccccc1` (stereo not given): the “viability change, negative = cytotoxic” value is -0.474%. Regarding `CCC(=O)Nc1cccc(N)c1`, the “viability change, negative = cytotoxic” value was 2.71%.

With `COc1ccc(N=[N+]([O-])c2ccc(OC)cc2)cc1`, the “viability change, negative = cytotoxic” value is 9.06%. The value for `C[C@H](O)C(=O)Nc1c(I)c(C(=O)NC(CO)CO)c(I)c(C(=O)NC(CO)CO)c1I` was 9.7% [at 35.3 µM]; that for `C#CC(O)C(CC)CCCC` (stereo not given) was 5.2%; that for `CO[Si](CCCNCCC[Si](OC)(OC)OC)(OC)OC` was 0.505%. For the molecule `CCC(C)OC(=O)N1CCCCC1CCO` (stereo not given), the “viability change, negative = cytotoxic” value is 1.58%. The value for `Cc1ccc(N)cc1[N+](=O)[O-]` was 0.0687%; that for `NS(=O)(=O)c1cc2c(cc1C(F)(F)F)NC(Cc1ccccc1)NS2(=O)=O` (stereo not given) was 4.77% [at 35.3 µM].

As for `CNC(=O)c1c(I)c(NC(=O)CCCCC(=O)Nc2c(I)c(C(=O)O)c(I)c(C(=O)NC)c2I)c(I)c(C(=O)O)c1I`, the “viability change, negative = cytotoxic” value is -3.79% [at 35.3 µM]. The value for `CCCOc1ccccc1-c1nc2n[nH]nc2c(=O)[nH]1` was -11.1% [at 35.3 µM]; that for `CCCCCCOC(=O)CC(CC(=O)OCCCCCC)(OC(=O)CCC)C(=O)OCCCCCC` was -5.39%. The value for `C=CCOc1nc(OCC=C)nc(OCC=C)n1` was 2.03%; that for `CSc1nc(NC2CC2)nc(NC(C)(C)C)n1` was 1.22%; that for `O=C(O)/C=C/c1ccc(/C=C/C(=O)O)cc1` was 2.36% [at 35.3 µM]. For the molecule `CCN(CC)C(=O)c1ccc(O)c(OC)c1`, the “viability change, negative = cytotoxic” value is -11.6% [at 35.3 µM].

`CC(C)CCCCCCN`: the “viability change, negative = cytotoxic” value is -2.37%. The value for `Cc1c(C)n(CCN(C)C)c2ccc(C(=O)OCCN(C)C)cc12` was 1.42% [at 35.3 µM]. Turning to `C=C(C)C(=O)OCCC(C)OC(=O)C(=C)C` (stereo not given), the “viability change, negative = cytotoxic” value was -1.27%. The value for `CC(C)(C)C(=O)/C=C/c1ccc(Cl)cc1` was 6%. The value for `CC(C)CCOC(=O)CC(C)C` was 1.32%; that for `O=C(O)C1CCC1` was 7.27% [at 35.3 µM]. Turning to `CN(C)CCOC(c1ccc(Cl)cc1)c1ccccn1` (stereo not given), the “viability change, negative = cytotoxic” value is 0.493% [at 35.3 µM].
